Compound activity: PubChem, National Center for Advancing Translational Sciences (NCATS)
An excerpt weighted towards active compounds, which were near 3.3% of everything screened.
Tau fibril FP: blocks human tau fibril formation measured by polarization | P10636 | actives 0.39% (n = 280,000) | Potency, µM (series often up to 57.7 µM), for the others: at the top dose activity, negative = inhibition, actives largely listed as inhibitors | K18 P301L tau heparin fibrillization, Alexa594 FP, 6 h; further: nearly all actives have a fitted effect of over 55% in size
Target sequence (P10636 561-689 P618L limits assumed): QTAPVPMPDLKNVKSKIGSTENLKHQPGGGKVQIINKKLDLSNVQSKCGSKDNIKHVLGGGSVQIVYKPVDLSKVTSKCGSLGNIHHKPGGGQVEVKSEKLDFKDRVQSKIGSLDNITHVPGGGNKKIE
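Recombinant K18 P301L […], labeled with Alexa 594 at 0.24 uM over 15 uM unlabeled; heparin inducer 20 uM final; 37 C, 6 hr; FP endpoint.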
Tau fluor counter: counter-screen for tau fibril formation inhibitors. tau K18 P301L Alexa594 fluorescence, heparin fibrillization. Potency, µM (titrated, usually from 57.7 µM), inactives show at the highest dose activity change, negative = decrease. actives 0.93% (n = 280,000). AID 1463; further: nearly all actives have a fitted effect of over 55% in size
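Human K18 P301L tau (15 uM unlabeled plus 0.24 uM Alexa 594-labeled, final) in 100 mM sodium acetate pH 7 was mixed with compound and 20 uM heparin and incubated 6 hr at 37 C.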
KinaseGlo FLuc: blocks Kinase-Glo luciferase, a counter-screen artifact | Q27757 | Kinase-Glo luciferase, ATP luminescence, 8 min | Potency, µM (titrated, usually from 38.3 µM), for the others: top-dose activity change, negative = inhibition, actives largely listed as inhibitors | actives 0.28% (n = 200,000); further: nearly all actives have a fitted effect of over 60% in size
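Inhibition of Kinase-Glo luciferase light generation was assessed at 10 uM ATP in pH 7.2 imidazole buffer, with luminescence measured after eight minutes at ambient temperature.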
NPSR antagonist: antagonists of human neuropeptide S receptor cAMP signaling; Q6W5P4; CHO-NPSR cells, cAMP TR-FRET, antagonist mode; Potency, µM (highest dose often 38.3 µM), for the others: at the highest dose activity change, negative = inhibition, actives largely listed as inhibitors; actives 1% (n = 220,000); AID 1461; further: nearly all actives have a fitted effect of over 50% in size
Target sequence (Q6W5P4 whole entry, looked up): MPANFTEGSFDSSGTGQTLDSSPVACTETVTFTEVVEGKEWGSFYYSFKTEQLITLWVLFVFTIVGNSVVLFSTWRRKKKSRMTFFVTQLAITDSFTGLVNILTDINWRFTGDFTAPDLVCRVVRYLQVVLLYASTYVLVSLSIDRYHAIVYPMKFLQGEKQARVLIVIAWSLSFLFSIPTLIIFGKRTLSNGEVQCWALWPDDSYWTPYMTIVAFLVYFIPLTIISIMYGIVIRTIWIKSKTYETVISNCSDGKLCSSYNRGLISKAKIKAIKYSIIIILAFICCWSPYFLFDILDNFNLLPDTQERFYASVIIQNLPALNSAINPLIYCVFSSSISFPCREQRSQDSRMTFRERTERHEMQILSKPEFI
Tau fibril ThT: tau fibrillization inhibition (ThT binding). actives 2.1% (n = 270,000). recombinant tau K18 P301L (four-repeat tau fragment), heparin-induced fibrillization, ThT fluorescence. Potency, µM (highest dose often 57.4 µM), for inactives: at the highest dose activity, negative = inhibition, actives largely listed as inhibitors. P10636; further: nearly all actives have a fitted effect of over 55% in size
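Heparin-induced (20 uM) aggregation of recombinant human K18 P301L tau, 15 uM unlabeled with 0.24 uM labeled, pH 7 acetate buffer, 6 hr at 37 C with compound. Fibrils quantified by 30 uM ThT fluorescence after 1 hr ambient incubation.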
Starred values were filed as active, the others as inactive; ? = inconclusive; . = no result shown; [ ] = dose if it differs, or a comment. The call rests on the fitted dose curve; in most records, active means well fitted curve in the direction sought with a large enough effect; inconclusive means small, poorly fitted or top-dose-only effect, or another doubt; inactive means no such curve, though single readings can be large; an effect the other way counts as inactive or inconclusive. On the % scale 0 is the no-effect control and ±100 the full control effect; potency means the concentration at half of the fitted maximal effect.

SMILES	Tau fibril FP	Tau fluor counter	KinaseGlo FLuc	NPSR antagonist	Tau fibril ThT
COc1ccc(NC(=S)Nc2ccc(OCc3ccccc3)cc2)c(OC)c1	?	14.1µM*[quencher]	2.6%	-14.1%	?
C[C@@H]1CC=C[C@H]2[C@H]1C(=O)N(Cc1ccccc1)[C@H]2c1ccc(/C=C/c2ccccc2)cc1F	2.1%	-14.1%	.	-36.4%	?
Nc1cc(-c2ccc(Br)cc2)[nH]n1	7.3%	-0.7%	2.8%	0.4%	3.8%
COc1ccc(-c2ccnc(-c3ccc(O)cc3)n2)cc1	-6.3%	-17.6%	2.5%	15.6%	?
Cc1cc(Nc2cccc(Cl)c2)nc2ccc(NC(=O)c3cccc(N(C)C)c3)cc12	-8.0%	4.47µM*[quencher]	.	.	?
CN(C)c1ccc(/C=C/C(=O)c2c(O)c3ccccc3oc2=O)cc1	?	0.708µM*[fluorescent]	.	-9.4%	.
NC(=O)[C@@H]1CCCNc2c(I)cc([N+](=O)[O-])cc2C(=O)N[C@@H](CCCN=C(N)N)C(=O)N[C@@H](CCCN=C(N)N)C(=O)N1	-11.1%	?	-0.8%	-3.3%	28.2µM*
Cc1ccc2cccc(NC(=O)C(C)Oc3ccc(Cl)cc3Cl)c2n1 (stereo not drawn)	-10.9%	-28.9%	.	.	-16.2%
Oc1ccc(NCc2cccc(OCc3ccccc3)c2)cc1	?	?	2.3%	-8.4%	28.2µM*
N#CCCN1CCN(C(=S)c2ccc(-c3ccc(Cl)cc3)o2)CC1	4.9%	-23.1%	-1.5%	-10.4%[46.1 µM]	20µM*
CCn1c2ccccc2c2cc(N)ccc21	16.0%	?	-7.0%	-4.9%[46.1 µM]	?
CCN1c2ccccc2-c2nc(SCC(=O)NCc3ccc(C)cc3)ncc2S1(=O)=O	-6.1%	-13.7%	.	.	9.6%
CN(C)S(=O)(=O)c1cccc(NC(=S)Nc2cc(Cl)cc(Cl)c2)c1	25.1µM*	?	2.8%	?	-10.8%
NCCCS(=O)(=O)O	5.5%	-1.1%	-1.3%	-6.4%	-6.5%
CN1/C(=C\C=C2/SC(=S)NC2=O)C(C)(C)c2ccccc21	1.1%	?	-12.7%	?	3.55µM*
CSc1cccc(Nc2cc(C(=O)NCCCN(C)c3ccccc3)c3ccccc3n2)c1	-7.3%	2.82µM*[quencher]	.	.	-7.2%
Cc1ccc(Nc2nc(CSc3nnnn3-c3ccccc3)cs2)cc1	12.5%	11.2µM*[quencher]	-1.4%	-26.3%[46.1 µM]	?
CCCCCCC(=O)Nc1nc(C)c(-c2csc(Nc3ccccc3OC)n2)s1	16.3%	14.1µM*[quencher]	-1.4%	?	?
COc1ccc(Cn2c(=O)c3oc4ccccc4c3n(Cc3ccc(Cl)cc3)c2=O)cc1	-9.3%	-13.4%	.	.	-5.7%
COc1cc(/C=C2\SC(=S)N(C(Cc3ccccc3)C(=O)O)C2=O)ccc1O (stereo not drawn)	1.5%	-16.9%	.	2.6%[7.67 µM]	11.2µM*
COc1ccc(-c2cn3cccnc3n2)cc1NC(=O)Nc1ccc(Cl)cc1	-8.2%	14.1µM*[quencher]	.	.	?
O=C(O)CC/C(=N\Nc1ccc(S(=O)(=O)N2CCCC2)cc1[N+](=O)[O-])c1cccs1	7.9%	-17.3%	-3.5%	-25.1%[46.1 µM]	31.6µM*
Cc1cccc(-n2[nH]c3c4c(ccc3c2=O)C(=O)c2ccccc2C4=O)c1	10.4%	?	-5.7%	-20.4%	?
O=[N+]([O-])c1cc(Br)cc(/C=N/n2cnnc2)c1O	8.0%	-1.8%	-5.5%	-18.8%	8.91µM*
O=C(/C=C/c1ccco1)Nc1sc2c(c1C(=O)O)CCC2	-4.3%	-24.6%	-9.5%	-13.3%[46.1 µM]	?
SMILES	Tau fibril FP	Tau fluor counter	KinaseGlo FLuc	NPSR antagonist	Tau fibril ThT
CCSC1=NSC2=NC(=O)/C(=C\c3coc4ccccc4c3=O)C(=N)N12	-4.0%	?	-1.8%	-24.5%	25.1µM*
O=C1/C(=C/c2ccccc2)CCCc2ccccc21	-6.7%	-16.8%	-5.1%	-9.7%[46.1 µM]	?
O=C(Nc1nc(-c2ccccc2)cs1)c1cccc([N+](=O)[O-])c1	14.0%	15.8µM*[quencher]	-5.2%	-11.6%[46.1 µM]	?
CCCc1ccc(OC(=O)c2sc3ncn(Cc4cccc(F)c4)c(=O)c3c2C)cc1	-14.5%	-11.2%	.	.	2.0%
O=C(NCc1ccco1)/C(=C/c1ccco1)NC(=O)c1ccc(Br)o1	-5.1%	-9.5%	2.3%	-2.1%[46.1 µM]	?
COc1ccc(NC(=S)Nc2ccccc2)c(OC)c1	-4.7%	-13.0%	1.9%	3.0%	-8.8%
Cc1cccc(C2=NN(c3ccc(Br)cc3)[C@@H](C(=O)N3CCOC3=O)[C@@H]2c2ccc(Cl)cc2)c1	-7.4%	?	2.5%[39.9 µM]	.	-3.2%
O=C(Nc1ccccc1C(=O)N/N=C/c1ccco1)c1ccc(Cl)cc1	?	?	12.6µM*	-16.5%	2.3%
Nc1nc2ccccc2n1/N=C/c1ccc2c(c1)OCO2	1.2%	-15.1%	.	-8.0%	?
CNc1ncnc2c1ncn2[C@H]1C[C@H](OP(=O)(O)O)[C@H](COP(=O)(O)O)O1	5.6%	3.1%	-2.7%	.	-0.2%
O=C(NCc1ccco1)/C(=C\c1ccco1)NC(=O)c1ccco1	?	?	.	51.8%	39.8µM*
CCCc1cc(-c2n[nH]c(C)c2-c2ccc(C(=O)OCC)o2)c(O)cc1O	?	14.1µM*[quencher]	-2.8%	?	-9.4%
COC(=O)C1=C(C(=O)OC)C(c2ccc(OC)c(OC)c2)c2sc(=O)[nH]c2S1 (stereo not drawn)	-9.0%	-1.9%	-0.4%	-7.2%	?
CCOc1ccc(NC(=O)C(=O)NCCc2ccccc2)cc1	-3.6%	-8.4%	.	.	-9.9%
CC/C=C\C/C=C\C/C=C\C/C=C\C/C=C\CCCCCC(=O)O	2.3%	-1.5%	0.5%	.	-2.7%
